Assay outcomes (PubChem)
TDP1 cell noCPT: qHTS for Inhibitors of human tyrosyl-DNA phosphodiesterase 1 (TDP1): qHTS in cells in absence of CPT | AID 686978, 2013 | 15% of 420,000 active | DT40 Tdp1-/- hTDP1 cells, no CPT, ATP luminescence, 48 h | Potency, µM (series often up to 46.2 µM), actives largely listed as inhibitors; also: nearly all actives have a fitted effect of over 55% in size
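DT40 Tdp1-/-;hTDP1 cells, no CPT (DMSO vehicle only), 400 cells/well; compounds pin-transferred; ≥48 hr, 37 °C; CellTiter-Glo 30 min RT dark, luminescence read.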
TDP1 inh: blocks human tyrosyl-DNA phosphodiesterase 1. recombinant TDP1, AlphaScreen DNA substrate cleavage. Potency, µM (series often up to 130 µM), actives largely listed as inhibitors. 0.28% of 350,000 active; also: nearly all actives have a fitted effect of over 40% in size
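Recombinant human Tdp1 (E. coli-expressed, 1 nM final) preincubated with compounds 15 min at room temperature, then 5'-biotin/3'-phosphotyrosine-FITC DNA substrate (15 nM final) added for 5 min. AlphaScreen beads (10 ug/ml final) added 10 min; cleavage lowers signal.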
PLK1 PBD block: PLK1 (human) polo-box domain binding inhibition; 2.8% of 360,000 active; P53350; Plk1 PBD binding of FITC phosphopeptide, fluorescence polarization; Potency, µM, usual class: inhibitors; also: series mostly up to about 57 µM; nearly all actives have a fitted effect of over 65% in size
Target sequence (P53350 whole entry, looked up, the tested form may be a part): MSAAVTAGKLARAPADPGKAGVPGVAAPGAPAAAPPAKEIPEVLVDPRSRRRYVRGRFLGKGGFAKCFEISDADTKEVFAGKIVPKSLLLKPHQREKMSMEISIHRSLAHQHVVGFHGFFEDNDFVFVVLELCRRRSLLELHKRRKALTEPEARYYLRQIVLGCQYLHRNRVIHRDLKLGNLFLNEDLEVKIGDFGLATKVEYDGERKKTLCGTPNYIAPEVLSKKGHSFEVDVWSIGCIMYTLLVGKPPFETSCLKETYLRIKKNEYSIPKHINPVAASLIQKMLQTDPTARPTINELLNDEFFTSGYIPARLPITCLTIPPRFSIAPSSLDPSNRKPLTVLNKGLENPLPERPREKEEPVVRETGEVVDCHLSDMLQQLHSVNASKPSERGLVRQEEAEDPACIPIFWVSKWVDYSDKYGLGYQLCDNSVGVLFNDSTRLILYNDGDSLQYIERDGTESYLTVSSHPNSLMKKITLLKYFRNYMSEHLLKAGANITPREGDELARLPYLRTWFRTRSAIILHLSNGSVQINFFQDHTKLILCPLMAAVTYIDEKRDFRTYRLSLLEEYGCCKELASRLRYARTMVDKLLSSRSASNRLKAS
VDR inh: vitamin D3 receptor (human) inhibition; VDR-SRC2-3 peptide fluorescence polarization, 2 h; Potency, µM, most hits filed as inhibitors; 0.93% of 400,000 active
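Reagent solutions, kept cold and dark, are dispensed first; compounds are then pinned in at 23 nl, plates briefly spun, and incubated 2 h at ambient temperature. Inhibition of VDR–SRC2-3 peptide binding is read by fluorescence polarization.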
KAT2A inh: blocks human GCN5L2 histone acetyltransferase; GCN5L2 HAT assay, ThioGlo1 CoA-SH fluorescence; Potency, µM (doses to about 58.9 µM), actives largely listed as inhibitors; 0.21% of 390,000 active; AID 504327
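GCN5L2 (20nM final) in 50mM HEPES, 0.1mM EDTA pH 7.5, 0.01% Tween-20 was preincubated 15 min at room temperature with compound, then given ThioGlo1 (50uM), H3(1-25) peptide (75uM) and acetyl-CoA (70uM); CoA-thiol fluorescence (Ex340/Em540) was read at 0 and 20 min.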
TDP1 cell CPT: growth inhibition of DT40 Tdp1-/-;hTDP1 cells with camptothecin (screen for TDP1 inhibitors); 12% of 420,000 active; chicken DT40 Tdp1-/-;hTDP1 cells + 20 nM CPT, ATP luminescence, 48 h; Potency, µM (highest dose often 46.2 µM), usual class: inhibitors; AID 686979; also: nearly all actives have a fitted effect of over 55% in size
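Chicken DT40 Tdp1-/- cells stably complemented with human TDP1 were seeded at 400 cells/well in medium containing 20 nM camptothecin, exposed to pin-transferred compounds, and grown at 37 °C for at least 48 hr. Viability was read as ATP luminescence.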
Large screens that a line does not name were inactive. Sampled rows, rich in hits. Any-hit rate of the full collection: about 18%. Calls follow the shape of the dose curve; as a rule, active = well fitted curve in the direction sought with a large enough effect; inconclusive = small, poorly fitted or top-dose-only effect, or another doubt; inactive = no such curve, though single readings can be large; an effect the other way counts as inactive or inconclusive.

Cc1c(C(=O)NCCN2CCOCC2)cnn1-c1nccc(-c2cc3ccccc3o2)n1	none (no result: TDP1 inh, PLK1 PBD block, VDR inh, KAT2A inh)
CC(C)(C)CC(=O)NC1CC(=O)N(c2ccc3c(c2)OCCO3)C1 (stereo not given)	none (no result: PLK1 PBD block)
COc1cccc(CS(=O)(=O)c2nnnn2-c2ccc(F)cc2Br)c1	none (no result: TDP1 cell noCPT, PLK1 PBD block, KAT2A inh, TDP1 cell CPT)
CN(c1ccccc1)c1nc(N)c([N+](=O)[O-])c(NCCO)n1	none
COc1ccc(CCNc2oc(COc3ccc(F)cc3)nc2C#N)cc1	TDP1 cell noCPT inconclusive, TDP1 cell CPT 18µM
O=C(c1ccccc1)N(C1=NCCCCS1)c1ccccc1	none
CCCn1c(=O)c(C(=O)N/N=C/c2ccc(F)cc2)c(O)c2ccccc21	TDP1 cell noCPT 5.2µM, TDP1 cell CPT 9.2µM
C[C@@H]1CN([C@H](C)CO)C(=O)c2cc(NC(=O)Nc3ccc(C(F)(F)F)cc3)ccc2O[C@H]1CN(C)S(=O)(=O)c1ccc(Cl)cc1	TDP1 cell noCPT 5.8µM, TDP1 cell CPT 5.17µM
COC(=O)c1ccc2nc(-c3ccccc3)c(Cc3ccsc3)n2c1	TDP1 cell noCPT inconclusive, TDP1 cell CPT 21µM (no result: TDP1 inh, VDR inh, KAT2A inh)
Cc1ccc(C(=O)c2cn(CC(=O)Nc3ccc4c(c3)OCCO4)c3nc(C)ccc3c2=O)cc1	TDP1 cell noCPT inconclusive, TDP1 cell CPT inconclusive (no result: PLK1 PBD block)
COc1ccc(-c2nc3ccc(C)cn3c2Cc2ccsc2)cc1OC	TDP1 cell noCPT 7.3µM, TDP1 cell CPT 8.2µM (no result: TDP1 inh, VDR inh, KAT2A inh)
O=C(N/N=C/C(Br)=C/c1ccccc1)c1ccccc1F	TDP1 cell noCPT 23µM, PLK1 PBD block inconclusive, VDR inh inconclusive, TDP1 cell CPT 12µM
c1cc(-c2sc(-c3ccncc3)c(-c3ccncc3)c2-c2ccncc2)ccn1	TDP1 cell noCPT 10µM, TDP1 cell CPT inconclusive (no result: TDP1 inh)
O=C(/C=C/c1ccc([N+](=O)[O-])s1)N1CCCC1	TDP1 cell noCPT 10µM, TDP1 cell CPT 21µM
CC(C)c1ccc2[nH]c(O)c(N=NC(=O)c3cccc(S(=O)(=O)Nc4ccccc4Cl)c3)c2c1	none
CCOC(=O)C1=C(C)NC(C)=C(C(=O)OCC)C1c1ccc([N+](=O)[O-])s1	TDP1 cell noCPT 10µM, TDP1 cell CPT 15µM
COc1ccc(CCNC(=O)CCn2cccc2)cc1OC	none
O=C([C@H]1O[C@@H](n2ccc(=O)[nH]c2=O)[C@H](O)[C@@H]1O)N1CCSC1	none (no result: TDP1 inh, VDR inh, KAT2A inh)
N#Cc1cccnc1N1CCN(C(=O)c2cccc3c2C(=O)c2ccc(-c4ccc(Cl)c(C(F)(F)F)c4)cc2S3(=O)=O)CC1	TDP1 cell CPT inconclusive
CCOC(=O)C(=Cc1ccccc1)C(=O)OCC	VDR inh 10µM (no result: TDP1 cell noCPT, PLK1 PBD block, TDP1 cell CPT)
COc1ccc(C2Nc3ccccc3C(=O)N2Cc2ccccc2)cc1COc1ccc([N+](=O)[O-])c(C)c1 (stereo not given)	none (no result: PLK1 PBD block, KAT2A inh)
Cc1cnc(CNc2ccnc(-c3ccc(N(C)C)cc3)n2)cn1	none (no result: PLK1 PBD block)
O=C(C1CCC1)N1CCc2cc(S(=O)(=O)NCCN3CCN(c4ccccc4F)CC3)ccc21	TDP1 cell noCPT 23µM, TDP1 cell CPT inconclusive
COc1ccc(NC(=O)CSc2nc3ncccc3[nH]2)cc1OC	TDP1 cell CPT inconclusive
CCOc1ccc(CN(C)C(=O)CNC(=O)Cc2cccc3ccccc23)cc1	TDP1 cell noCPT 23µM, TDP1 cell CPT inconclusive
Cc1ccc2nc(NC(=O)C3CCN(S(=O)(=O)c4cc([N+](=O)[O-])ccc4Cl)CC3)sc2c1	TDP1 cell noCPT 6.5µM, KAT2A inh inconclusive, TDP1 cell CPT 9.2µM
CCCN(CCC)CCCNC(=O)c1ccc2c(Cl)c3c(nc2c1)CCC3	TDP1 cell noCPT 18µM, TDP1 cell CPT inconclusive (no result: TDP1 inh)
COc1ccc(CC(=O)NCC2CCCN(Cc3cccc(SC)c3)C2)cc1 (stereo not given)	PLK1 PBD block inconclusive (no result: TDP1 inh)
Cc1cc2nc(C3CCN(CC4COc5ccccc5O4)CC3)[nH]c2cc1C (stereo not given)	TDP1 cell noCPT 8.2µM, TDP1 cell CPT 7.3µM
O=c1cc2ncc(-n3cc([N+](=O)[O-])cn3)cn2[nH]1	TDP1 inh 8.91µM
Cc1ccc2c(C)c(C(=O)N3CCC(O)(c4ccccc4)CC3)oc2c1C	TDP1 cell noCPT inconclusive (no result: TDP1 inh)
CCn1nc(C)c([N+](=O)[O-])c1C(=O)NNC(=O)c1ccc(Cl)cc1	none
COc1ccc(-c2noc(CSc3nnc(-c4ccc(Cl)cc4)n3C)n2)cc1OC	TDP1 cell noCPT 16µM, TDP1 cell CPT inconclusive (no result: PLK1 PBD block)
Cc1ccc(CSc2ncc(Cl)c(C(=O)NCc3ccccc3)n2)cc1	TDP1 cell noCPT inconclusive (no result: PLK1 PBD block)
O=C(CCSCc1cccc(Cl)c1)NCc1ccccc1Cl	TDP1 cell noCPT 25.9µM, TDP1 cell CPT inconclusive (no result: PLK1 PBD block)
COC(=O)[C@@]1(Cc2ccc(F)cc2)[C@H]2c3cc(C(=O)N(C)C)n(CCF)c3C[C@H]2CN1C(=O)c1ccccc1	TDP1 cell noCPT inconclusive, TDP1 cell CPT inconclusive (no result: VDR inh, KAT2A inh)
COc1ccc(C2CN=NC2C(=O)c2ccccc2)cc1 (stereo not given)	TDP1 cell noCPT inconclusive (no result: TDP1 inh)
COC(=O)c1cc(S(=O)(=O)NCCc2ccc(Cl)cc2)c[nH]1	TDP1 cell noCPT 12µM, TDP1 cell CPT 18µM (no result: TDP1 inh)
CC(=O)Nc1cccc(-c2ccnc3c2CC(C)(C(=O)NCCC(F)(F)F)O3)c1 (stereo not given)	TDP1 cell noCPT 4.1µM, TDP1 cell CPT 3.7µM (no result: TDP1 inh, VDR inh, KAT2A inh)
CC(=O)N1c2ccc(S(=O)(=O)NCC3CCC(C(=O)N4CC(C)CC(C)C4)CC3)cc2CC1C (stereo not given)	TDP1 cell noCPT 13µM, TDP1 cell CPT 16µM
O=C(c1cc(-c2ccncc2)nc2ccccc12)N1CCN(c2ccccc2O)CC1	TDP1 cell noCPT inconclusive, KAT2A inh inconclusive, TDP1 cell CPT inconclusive
Cc1sc(NC(=O)CSc2nnc(N)s2)c(C#N)c1C	none
COc1ccc(-n2c(SCc3nnc(-c4ccccc4)o3)nnc2-c2ccccc2)cc1	TDP1 cell noCPT inconclusive
CC(C)C1C(=O)N(Cc2cn(CCC3OCCO3)nn2)CCS(=O)(=O)N1Cc1ccc(-c2ccccc2)cc1 (stereo not given)	TDP1 cell noCPT inconclusive, TDP1 cell CPT inconclusive (no result: TDP1 inh, VDR inh, KAT2A inh)
O=C(N/N=C/c1ccc2c(c1)OCO2)c1cccc(NC(=O)c2ccccc2Cl)c1	TDP1 cell noCPT 8.2µM, TDP1 cell CPT 8.2µM
C[C@@H]1CN([C@@H](C)CO)C(=O)Cc2cc(NC(=O)Nc3ccc(C(F)(F)F)cc3)ccc2O[C@@H]1CN(C)S(=O)(=O)c1ccc(Cl)cc1	TDP1 cell noCPT 14.6µM, TDP1 cell CPT inconclusive
Cc1ccc(C)c(C(Nc2ccccc2)c2ccc3ccc(C)nc3c2O)c1 (stereo not given)	TDP1 cell noCPT 18µM, TDP1 cell CPT 21µM (no result: TDP1 inh, VDR inh, KAT2A inh)
CC(=O)N1N=C(c2ccc(Br)cc2)CC1c1ccc(Br)cc1 (stereo not given)	none (no result: TDP1 inh, VDR inh, KAT2A inh)
Cc1ccccc1NC(=O)c1c(-c2ccccc2)noc1C	TDP1 cell noCPT 9.2µM, TDP1 cell CPT 12µM
